The supplement of paper PMC6555819

Tests used:
Experiment in all cases: PBM binding z-score (relative to random genomic background probes); higher = stronger binding; sequences stand for … in GC…GCGATTGACAGCGTAGAATGAAGG
[1] = test system: FXR:RXRa (NR concentration 270 nM, RXRa partner concentration 90 nM)
Method in brief: (§1)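 Regression normalization was applied to scanned fluorescence from custom Agilent 4×180K protein-binding microarrays. Before scanning, arrays were incubated 1 h with ligand-free nuclear receptor dimers, and binding was detected with antibodies against each partner (one per run). Binding z-scores use the random background probes as reference.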

[2] = test system: LXRa:RXRa (NR concentration 270 nM, RXRa partner concentration 90 nM)
Method in brief: as §1

[3] = test system: LXRa homodimer (NR concentration 270 nM)
Method in brief: as §1

[4] = test system: LXRb:RXRa (NR concentration 270 nM, RXRa partner concentration 90 nM)
Method in brief: as §1

[5] = test system: LXRb homodimer (NR concentration 270 nM)
Method in brief: as §1

[6] = test system: PPARa:RXRa (NR concentration 270 nM, RXRa partner concentration 90 nM)
Method in brief: as §1

[7] = test system: PPARg:RXRa (NR concentration 180 nM, RXRa partner concentration 90 nM)
Method in brief: as §1

[8] = test system: PPARg:RXRa 270nM:90nM, anti-RXR (NR concentration 270 nM, RXRa partner concentration 90 nM)
Method in brief: as §1

[9] = test system: PPARg:RXRa 30nM:10nM, anti-RXR (NR concentration 30 nM, RXRa partner concentration 10 nM)
Method in brief: as §1

[10] = test system: PPARg:RXRa 90nM:30nM, anti-RXR (NR concentration 90 nM, RXRa partner concentration 30 nM)
Method in brief: as §1

[11] = test system: PPARg:RXRa DBDmut IVT, anti-RXR (DBD mutation: RXRa K156A/R161A, NR concentration 270 nM, RXRa partner concentration 90 nM)
Method in brief: as §1

[12] = test system: PPARg:RXRa IVT, anti-PPARg (NR concentration 270 nM, RXRa partner concentration 90 nM)
Method in brief: as §1

[13] = test system: PPARg DBDmut:RXRa IVT, anti-PPARg (DBD mutation: PPARg1 K132A/R137A, NR concentration 270 nM, RXRa partner concentration 90 nM)
Method in brief: as §1

[14] = test system: PPARg DBDmut IVT, anti-PPARg (DBD mutation: PPARg1 K132A/R137A, NR concentration 270 nM)
Method in brief: as §1

[15] = test system: PPARg homodimer (NR concentration 180 nM)
Method in brief: as §1

[16] = test system: PXR:RXRa (NR concentration 270 nM, RXRa partner concentration 90 nM)
Method in brief: as §1

[17] = test system: PXR homodimer (NR concentration 270 nM)
Method in brief: as §1

[18] = test system: RARa:RXR (NR concentration 270 nM, RXRa partner concentration 90 nM)
Method in brief: as §1

[19] = test system: RARa homodimer (NR concentration 270 nM)
Method in brief: as §1

[20] = test system: RARb:RXRa (NR concentration 270 nM, RXRa partner concentration 90 nM)
Method in brief: as §1

Sequence	PBM binding z-score [1]	PBM binding z-score [2]	PBM binding z-score [3]	PBM binding z-score [4]	PBM binding z-score [5]	PBM binding z-score [6]	PBM binding z-score [7]	PBM binding z-score [8]	PBM binding z-score [9]	PBM binding z-score [10]	PBM binding z-score [11]	PBM binding z-score [12]	PBM binding z-score [13]	PBM binding z-score [14]	PBM binding z-score [15]	PBM binding z-score [16]	PBM binding z-score [17]	PBM binding z-score [18]	PBM binding z-score [19]	PBM binding z-score [20]
GATACAGGGTCAGCTAGAGGCCACAGTATGGAAA	4.67	3.33	-0.234	2.65	-0.958	4.64	4.12	3.58	1.09	2.68	1.47	2.57	0.921	0.377	2.57	3.94	-0.253	5.22	0.785	4.2
TAGCCTAGATCATGCGGGCCAGTATAGTGTCGGC	-2.92	-1.33	-1.04	-1.36	-0.772	-0.834	0.0405	-0.522	-0.938	-0.742	0.553	0.672	-0.852	-1.76	-1.53	-1.41	-1.04	-1.57	-0.691	-1.2
CGTCAAAATTCAACTAAGGTAACGTAAAGCACGC	0.963	0.314	0.303	0.543	0.0502	0.568	0.569	0.127	-0.0256	0.246	-0.174	0.543	0.555	1.22	-0.0431	0.326	0.413	1.71	1.69	0.577
TCATATAGGTAAACAGGTGAAAGGCCGTAAGTTA	1.02	0.944	0.383	0.971	0.244	3.2	5.16	4.67	4.73	5.29	4.71	4.59	1.06	1.36	1.42	0.956	0.656	1.37	1.25	0.989
TATACAGGGTCAAAGGCCAGAGTGCGAATGTCGA	7.16	6.05	2.6	4.8	2.58	6.08	8.23	7.43	5.95	7.86	2.54	4.9	2.49	2.56	5.37	4.79	1.14	6.61	1.49	4.59
ACTATTTGGTCAGCTGAGGTCACACACAATTCGG	3.54	3.48	2.98	3.81	1.88	3.9	1.86	2.4	0.852	1.66	1.59	2.69	1.5	1.46	2.9	5.26	1.97	4.3	1.66	3.65
TCTAGCAGGCCAGAGGGTTACTCAAGAGGTACGG	-0.419	-0.0387	-1.02	-0.282	-1.4	0.38	0.82	1.73	1.86	1.81	0.735	-0.175	-1.35	-1.09	-0.477	-0.175	-0.868	-0.0112	-0.732	0.213
CCTAGCAGGCTAGGGTCACTCAAGCATTTCGCTT	2.86	2.4	-0.638	2.55	-0.881	3.67	0.643	1.87	-0.254	0.841	0.26	0.393	-1.9	-1.59	1.58	3.3	-0.41	4.27	-0.0687	2.89
CCTACTTGGCCACGAAAGGTCATTGATTCAGTGA	4.07	5.32	5.29	4.61	1.16	4.46	1.84	3.31	1.01	2.5	1.97	2.14	0.246	0.627	3.9	5.3	1.97	5.51	2.48	4.09
TCTCGGAGGACACGAAAGGTCAGAGCTCGACATC	3.13	3.71	3.02	2.84	-0.0794	3.45	1.37	2.8	2.54	2.41	1.62	1.53	0.174	-1.26	3.04	3.96	0.404	4.18	1.9	4.14
CGTCATAGTTCAAGGTAACGTAACAGAAAGCAGC	1.89	2.17	0.514	1.5	0.174	2.48	1.29	1.78	0.603	1.3	0.329	0.799	0.676	1.29	1.19	1.39	0.511	1.43	0.512	3.34
CCGACTGGGGCAAGGTTAACATAACGCACAGCCA	0.315	0.681	-0.0664	0.737	-0.786	2.59	4.38	4.92	2.68	4.38	3.28	3.69	0.246	-0.475	0.856	0.52	-0.244	0.896	0.086	1.74
TCTTGTAGATCAACAGGGGGTTAAGAAAGATCGA	1.48	2.69	0.266	3.75	8.09	2.75	0.692	2.99	3.73	3.26	2.83	3.29	5.31	7.46	1.07	2.5	0.467	2.42	0.939	1.71
CTACCAAGGTGAACAAGTTCGTTGATTACTATTC	0.442	0.532	0.164	0.939	-0.333	1.49	0.367	0.665	-0.0232	0.145	2.33	2.42	0.0227	0.729	0.895	2.81	4.46	0.986	0.313	1.55
